HepG2 viability: qHTS for Inhibitors of TGF-b: Cytotox Counterscreen; HepG2 CAGA-GFP viability, ATP luminescence, 18 h; 410,000 compounds, 0.76% hits; AID 588856, 2011; Potency, µM (series often up to 46.1 µM), inactives show at the highest dose activity change, negative = cytotoxicity, usual class: cytotoxic; note: potency is the fitted concentration of half-maximal effect
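CellTiter-Glo luminescence gave cytotoxicity after 18 hours at 37 degrees C. The cells were HepG2 CAGA-GFP in 1% FBS DMEM, stimulated with 500 pg/mL TGF-beta after compound addition. %Activity was normalised to no-cell wells (complete cell-killing) and DMSO (no toxicity), and curves were fitted and classified.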
IL-1B inflam inh: qHTS for Inhibitors of Inflammasome Signaling: IL-1-beta AlphaLISA Primary Screen | THP-1 LPS/ATP IL-1B secretion, AlphaLISA, 16 h; active compounds read low | activity change, % at 57.5 µM | 360,000 compounds, 4.7% hits | AID 743279, 2014; in the data active = activity change below about -50%; inconclusive = mostly about -30% to -49%; note: % is set by controls: 0 for no effect and ±100 for the full control effect
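THP-1 cells pretreated 1 hr with compounds (up to 57.5 uM final), then stimulated with LPS (250 ng/mL final) plus ATP (1.25 mM final); secreted IL-1B measured by AlphaLISA after 16 hr, decreased signal indicating inhibition.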
ASM inhibitor: Inhibitors of Secretory Acid Sphingomyelinase (S-ASM): qHTS; placental ASM, HMU-PC fluorogenic substrate, 60 min; Sphingomyelin phosphodiesterase (Homo sapiens), P17405; Potency, µM (top dose mostly 57.5 µM), for the others: at the highest dose activity change, negative = inhibition, actives largely listed as inhibitors; 340,000 compounds, 0.006% hits; note: potency is the fitted concentration of half-maximal effect
Target sequence (P17405 47-631 limits assumed): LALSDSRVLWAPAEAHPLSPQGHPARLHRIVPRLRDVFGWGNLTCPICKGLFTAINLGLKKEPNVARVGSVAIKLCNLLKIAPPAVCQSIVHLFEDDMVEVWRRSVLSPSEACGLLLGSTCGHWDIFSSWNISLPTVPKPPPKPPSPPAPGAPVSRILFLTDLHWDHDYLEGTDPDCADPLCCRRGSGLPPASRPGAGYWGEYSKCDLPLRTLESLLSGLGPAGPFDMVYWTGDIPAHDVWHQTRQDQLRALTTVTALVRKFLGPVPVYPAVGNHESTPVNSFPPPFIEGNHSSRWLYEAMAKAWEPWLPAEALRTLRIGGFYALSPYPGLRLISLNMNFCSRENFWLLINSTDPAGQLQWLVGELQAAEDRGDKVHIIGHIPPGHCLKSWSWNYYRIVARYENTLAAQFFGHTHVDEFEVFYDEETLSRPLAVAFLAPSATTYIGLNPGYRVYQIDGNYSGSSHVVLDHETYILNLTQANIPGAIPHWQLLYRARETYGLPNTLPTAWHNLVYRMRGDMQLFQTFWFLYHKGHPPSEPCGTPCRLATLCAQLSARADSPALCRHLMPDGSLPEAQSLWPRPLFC
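Fluorogenic HMU-PC substrate (9 uM final) is turned over by placental ASM in 60 min at 37 C after a 10 min compound preincubation. Reaction ended by alkaline stop (pH 10), with fluorescence read at 386/447 nm.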
DT40 TDP1 no CPT: qHTS for Inhibitors of human tyrosyl-DNA phosphodiesterase 1 (TDP1): qHTS in cells in absence of CPT; DT40 Tdp1-/- hTDP1 cells, no CPT, ATP luminescence, 48 h; Potency, µM (top dose mostly 46.2 µM), inactives show top-dose activity change, negative = growth inhibition, hits mostly inhibitors; 420,000 compounds, 15% hits; AID 686978, 2013; note: potency is the fitted concentration of half-maximal effect; % is set by controls: 0 for no effect and ±100 for the full control effect; nearly all actives have a fitted effect of over 55% in size
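Luminescent ATP content (CellTiter-Glo) served as the growth readout. Knockout chicken DT40 cells expressing human TDP1 were exposed to compounds without camptothecin for a minimum 48 hr at 37 °C.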
TGFb inhibitor: qHTS for Inhibitors of TGF-b. 410,000 compounds, 1.2% hits. HepG2 CAGA-GFP TGF-b/SMAD3 reporter, GFP fluorescence, 18 h; TGF-beta stimulated, 500 pg/mL final. Potency, µM (doses to about 46.1 µM), for the others: top-dose activity, negative = inhibition, most hits filed as inhibitors; note: potency is the fitted concentration of half-maximal effect; % is set by controls: 0 for no effect and ±100 for the full control effect; nearly all actives have a fitted effect of over 65% in size
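Read-out: total well GFP (ex488/em500-530) summed from mean per-cell fluorescence. Cells: HEPG2 CAGA-GFP, 1% FBS DMEM, 18 h at 37 degrees C with 500 pg/mL final TGF-beta. Unstimulated wells served as the full-inhibition control; stimulated DMSO wells = 0%.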
TDP1 cell CPT: qHTS for Inhibitors of human tyrosyl-DNA phosphodiesterase 1 (TDP1): qHTS in cells in presence of CPT. chicken DT40 Tdp1-/-;hTDP1 cells + 20 nM CPT, ATP luminescence, 48 h. Potency, µM (top dose mostly 46.2 µM), for inactives: top-dose activity change, negative = growth inhibition, most hits filed as inhibitors. 420,000 compounds, 12% hits; note: potency is the fitted concentration of half-maximal effect; % is set by controls: 0 for no effect and ±100 for the full control effect; nearly all actives have a fitted effect of over 55% in size
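Chicken DT40 Tdp1-/- cells stably complemented with human TDP1 were seeded at 400 cells/well in medium containing 20 nM camptothecin, exposed to pin-transferred compounds, and grown at 37 °C for at least 48 hr. Viability was read as ATP luminescence.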
* marks the source's active call; other numbers are inactive results; ? = inconclusive; . = no result given. In the library only some 19% were active in any assay of this set; here they are far more common. Unless noted, calls come from the whole dose curve; as a rule, active = well fitted curve in the direction sought with a large enough effect; inconclusive = small, poorly fitted or top-dose-only effect, or another doubt; inactive = no such curve, though single readings can be large; an effect the other way counts as inactive or inconclusive.

SMILES	HepG2 viability	IL-1B inflam inh	ASM inhibitor	DT40 TDP1 no CPT	TGFb inhibitor	TDP1 cell CPT
Cc1ccc(NC(=O)CN2C(=O)COc3ccc(S(=O)(=O)N4CCCC4)cc32)cc1C	4%	-52*	-3%	?	8%	-1%
Cc1ccc(C(=O)NNC(=O)c2csc(N3CCOCC3)n2)s1	2%	-3	6%	-11%	-16%	-7%
COc1ccc(Cc2[nH]n3c(=O)c(Cl)c(C)nc3c2-c2ccccc2)cc1	-6%	75	-3%	?	3%	?
Cc1cccc(NC(=O)c2c(C)oc3ncnc(N4CCCCC4)c23)c1C	-14%	.	.	?	-18%	?
CC(C)(C)S(=O)N1Cc2cc(C(=O)NCc3ccc(Oc4ccccc4)cc3)nc(-c3cccc(-c4cc5ccccc5o4)c3)c2[C@@H]1CCO (some centres undefined)	-98%	-6	.	?	?	?
CC[C@]12c3[nH]c4ccc(Cl)cc4c3CCN1C(=O)[C@@H](CC(=O)NCCC1=CCCCC1)C[C@@H]2C(=O)N1CCN(C(=O)C2CC2)CC1	11%	-13	-4%	26µM*	1%	?
O=C1/C(=C\c2ccc(O)c(O)c2)C(c2ccccc2)=NN1c1ccccc1	-35%	23	-16%	21µM*	?	?
CCc1ccccc1NC(=O)N[C@H](C(=O)O)C(C)CC (some centres undefined)	1%	20	25%	15µM*	-1%	?
O=C(Nc1ccncc1)c1ccc(S(=O)(=O)Nc2ccccc2)cc1	-20%	15	-2%	12µM*	3%	15µM*
O=C(Nc1ccc(Cl)cc1Cl)c1cnn2c1NC(=C1CC1)C=C2C(F)F	-1%	.	.	-29%	1%	-8%
O=C(NNC(=O)c1ccccc1O)c1ccc(S(=O)(=O)Nc2ccccc2)cc1	-30%	45	-5%	16µM*	-24%	?
O=C(COC(=O)c1ccc(F)cc1Cl)NC(=O)NC1CCCC1	-16%	-8	0%	-29%	-13%	-24%
Cc1ccc([C@H]2C[C@@H](O)[C@H](n3cc(C4CC4)nn3)CN2CC2CCCCC2)cc1	-7%	-4	.	18µM*	0%	?
O[C@@H]1CN(Cc2ccccc2Cl)CC[C@H]1N1CCOCC1	-16%	-4	1%	-17%	-6%	4%
COc1cc(/C=C(\C#N)c2ccccn2)ccc1OCc1ccccc1	1%	-4	26%	?	25%	21%
COCCN(C(=O)c1cc(Cl)nc2ccccc12)c1c(N)n(Cc2ccccc2)c(=O)[nH]c1=O	11%	17	2%	6%	7%	-24%
COc1ccc(-n2c(=O)c(CCC(=O)N3CCN(c4ccccc4O)CC3)nc3ccccc32)cc1	-18%	-29	-4%	?	?	26µM*
O=C(CCC1N=C2c3ccccc3N=C(SCc3ccccc3F)N2C1=O)NCc1ccc(F)cc1 (centres undefined)	-33%	.	.	26µM*	?	?
C/C(=C\c1ccccc1)C(=O)Nc1ccc(Cl)cn1	-14%	-7	3%	-13%	8%	-16%
CCOc1cc(C(=S)N2CCOCC2)ccc1OC	-23%	2	4%	-21%	23%	-9%
O=C(NC1CCN(C(=O)N2c3ccccc3Sc3ccccc32)CC1)c1ccccc1Cl	0%	-59*	-9%	23µM*	?	?
Cc1c(/C(Cc2ccccc2)=N/O)c2ccccc2n1C	0%	34	-1%	?	0%	-21%
Cc1ccc(-c2c3c(=O)n(C)c(=O)n(C)c3c3cnc4ccccc4n23)cc1	1%	.	.	-14%	9%	-14%
CCOc1ccc(N(C)S(=O)(=O)c2ccc(-c3cc(C)no3)s2)cc1	-35%	45	-9%	4.1µM*	?	3.7µM*
COC(=O)N1CCC[C@@]2(CCN(c3ccncc3)C2)C1	.	.	.	-21%	.	-22%
SMILES	HepG2 viability	IL-1B inflam inh	ASM inhibitor	DT40 TDP1 no CPT	TGFb inhibitor	TDP1 cell CPT
COC(=O)[C@]12CCCCC=C1N(CCC1=CCCCC1)C(=O)[C@H](CC(=O)N1CCCC1)C2	.	-3	.	16µM*	.	?
COCCN(CCOC)c1nc(-c2ccc([N+](=O)[O-])cc2)nc2ccccc12	12%	9	-7%	6.5µM*	-2%	0.58µM*
Cc1cc(C)cc(Oc2cc(NC(=O)c3cn(C)nc3C)cc([N+](=O)[O-])c2)c1	-31%	5	-10%	1.4µM*	?	2.2µM*
CCCN(C(=O)COc1cc(=O)n(CC)c2ccccc12)c1ccc(C(C)C)cc1	-73%	.	.	10µM*	?	16µM*
COc1ccc(NC(=O)N(C(C)C)C2CCN(C(C)=O)CC2)c(OC)c1	0%	.	.	-1%	-3%	-10%
COc1ccc(CN(C(=O)c2cc(=O)c3ccccc3o2)C2CCS(=O)(=O)C2)cc1 (centres undefined)	0%	37	2%	4%	0%	-2%
O=C(CCn1c(=O)[nH]c2ccccc2c1=O)N1CCN(c2ccc(Cl)cc2)CC1	-1%	23	-12%	-25%	-14%	?
c1ccc(-c2noc(-c3cccnc3)n2)nc1	-50%	1	1%	?	3%	-23%
Cc1ccc(-c2noc(CSc3nnc(C)n3-c3ccc(F)cc3)n2)cc1	-35%	.	.	-18%	-24%	-18%
COC(=O)c1cc(NS(=O)(=O)c2ccc(N3CCOCC3)c(N)c2)cc(C(=O)OC)c1	-7%	-54*	5%	-8%	-16%	-2%
COc1ccccc1OCCCn1c(C2CC(=O)N(c3ccccc3Cl)C2)nc2ccccc21 (centres undefined)	-12%	.	.	6.5µM*	?	13µM*
CCOc1ccc(CCNc2ncnc3onc(-c4ccc(F)cc4)c23)cc1OCC	-26%	.	.	23µM*	-17%	?
C[C@@H]1CN([C@@H](C)CO)C(=O)c2cc(N(C)C)ccc2O[C@@H](C)CCCCO[C@@H]1CN(C)S(=O)(=O)c1cccs1	39%	26	.	16µM*	5%	18µM*
CC/C(=N\NC(=O)c1ccc(CN(C)S(=O)(=O)c2ccc(C)cc2)cc1)c1ccc(OC(F)F)cc1	5%	-16	3%	21µM*	1%	?
Cc1cccc(NS(=O)(=O)c2ccc3c(c2)CC(C)N3C(=O)C2CCC2)c1C (centres undefined)	-7%	.	.	18µM*	?	?
